According to PubChem BioAssay AID651658 (Broad Institute, 2012):
Among all 340,000 compounds or so, about 5,100 (1.5%) were called active. The sample holds actives, similar compounds and a random draw of the others, so the mix is not that of the screen. Values without a mark were called inactive.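 The calls were made as follows: active = mean Tm shift, scaled 0 neutral to 100 positive control, at about 1.3% or above, every replicate too (limit read from the data); inconclusive = no clear call, values can overlap the other calls; inactive = the rest.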

Molecular target: Fibroblast growth factor 22 (Homo sapiens) (UniProt Q9HCT0)
Sequence (Q9HCT0 whole entry, looked up): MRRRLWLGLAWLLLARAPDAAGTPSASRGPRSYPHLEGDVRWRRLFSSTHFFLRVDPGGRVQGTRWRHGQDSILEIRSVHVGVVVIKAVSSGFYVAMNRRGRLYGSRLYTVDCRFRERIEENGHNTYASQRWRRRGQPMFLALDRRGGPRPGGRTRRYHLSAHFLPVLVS
Experiment: binders of human FGF22 protein, primary screen, FGF22 synaptogenesis inhibitor project, biophysical, thermal shift, single point (AID 651658)
Settings: recombinant FGF22 thermal shift, SYPRO orange fluorescence; at 9.99 µM; hits give high values; percent of sucrose octasulfate shift, DMSO zero

| SMILES | activity (Tm shift, normalised) |
| --- | --- |
| CCCc1cn(CC[C@H]2CC[C@@H](NS(=O)(=O)c3ccccc3Cl)[C@@H](CO)O2)nn1 | -0.219% |
| COc1ccccc1C1SCCN1C(=O)c1ccc([N+](=O)[O-])cc1 (stereo not drawn) | 43.3% (active) |
| OCCN1CCN(C(=S)c2ccc(-c3ccccc3)cc2)CC1 | -0.171% |
| CCC(=O)Nc1ccc2c(c1)C(=O)N(C)C[C@H](OC)[C@H](C)CN(C(=O)c1ccccc1F)[C@@H](C)CO2 | 0.053% |
| O=C(O)CCCCCCC(=O)NOCc1ccccc1 | -0.15% |
| COc1cc(C(=O)OCc2cc(=O)n3ccsc3n2)ccc1OC(C)C | 0.144% |
| O=C(COC(=O)c1ccc2c(c1)OCCO2)NCc1ccccc1Cl | -0.43% |
| Cc1cc(C)cc(OCC(=O)NNC(=O)CCN2C(=O)c3ccccc3C2=O)c1 | 43.2% (active) |
| COc1ccc(CNC(=O)CCN2C(=O)c3ccccc3C2=O)cc1 | -0.249% |
| CO[C@H]1CN(C)C(=O)c2cc(NC(=O)C3CCC3)ccc2OC[C@H](C)N(C)C[C@H]1C | -0.155% |
| COc1ccc(S(=O)(=O)N(C)C[C@@H]2OCCCC[C@@H](C)Oc3ccc(NC(=O)c4ccccc4)cc3C(=O)N([C@@H](C)CO)C[C@H]2C)cc1 | 0.83% |
| CC(C)NC(=O)Nc1ccc2c(c1)C(=O)N([C@H](C)CO)C[C@@H](C)[C@@H](CN(C)S(=O)(=O)c1ccc(Cl)cc1)OCCCC[C@H](C)O2 | -0.402% |
| C[C@@H]1CN([C@@H](C)CO)S(=O)(=O)c2ccc(/C=C/c3ccccc3)cc2O[C@H]1CN(C)C(=O)C1CC1 | -0.835% |
| O=C(O)c1ccc(/C=N/NC(=S)NCc2ccccc2)cc1 | 0.16% |
| C[C@H](CO)N1C[C@H](C)[C@H](CN(C)S(=O)(=O)c2cccs2)OCCCC[C@H](C)Oc2ccc(NC(=O)CCCN(C)C)cc2C1=O | -0.21% |
| COc1ccccc1N(CC(=O)Nc1ccc(C(F)(F)F)cc1)S(C)(=O)=O | 43.3% (active) |
| CC(C)NC(=O)N(C)C[C@@H]1Oc2c(NC(=O)c3nc4ccccc4s3)cccc2C(=O)N([C@H](C)CO)C[C@H]1C | 29.2% (active) |
| COc1cccc(/C=N/Nc2ccc(S(=O)(=O)Nc3ccccc3C(=O)O)cc2[N+](=O)[O-])c1O | 0.209% |
| COCC(=O)N1[C@H](CO)[C@@H](c2ccccc2)C12CN(Cc1cc(F)ccc1F)C2 | -0.224% |
| Cc1ccc(S(=O)(=O)NCC(=O)NNC(=O)c2ccc(Br)cc2)cc1C | 43.7% (active) |
| CCc1cc(-c2n[nH]c(=S)n2CC(C)C)cs1 | -0.833% |
| Cc1nn(-c2ccccc2)c(C)c1NC(=O)COC(=O)c1cc(Cl)ccc1O | -0.058% |
| CC(C)NC(=O)N(C)C[C@@H]1OCCCC[C@@H](C)Oc2ccc(NC(=O)NC3CCCCC3)cc2C(=O)N([C@@H](C)CO)C[C@@H]1C | -0.284% |
| O=C(c1ccncc1)N1C[C@H]2[C@@H](c3ccccc31)[C@H](CO)N2C(=O)Nc1ccc(F)cc1 | -0.662% |

| SMILES | activity (Tm shift, normalised) |
| --- | --- |
| CC(C)NC(=O)N1CC2(C1)[C@H](c1ccccc1)[C@H](CO)N2C(=O)C1CCOCC1 | -0.068% |
| C[C@H](CO)N1C[C@H](C)[C@H](CN(C)C(=O)Nc2ccc(F)cc2)OCCCC[C@H](C)Oc2ccc(NC(=O)CCC(F)(F)F)cc2C1=O | -0.451% |
| COC(=O)C[C@@H]1CC[C@@H]2[C@H](COc3ccc(NC(=O)c4cccc(F)c4)cc3C(=O)N2C)O1 | -0.235% |
| O=C(CN1C(=O)NC2(CCCCCC2)C1=O)NCc1ccc(F)cc1 | 0.013% |
| COc1ccc(S(=O)(=O)N2CC[C@@H]3[C@H](CO)Nc4ccc(C#Cc5cccc(OC)c5)cc4[C@@H]32)cc1 | 0.013% |
| COc1ccc(NC(=O)Nc2ccc3c(c2)[C@H]2C[C@H](CC(=O)NC4CCCCC4)O[C@H](CO)[C@H]2O3)cc1 | 0.101% |
| COc1ccccc1NC(=O)CN(c1ccccc1OC)S(=O)(=O)c1ccccc1 | -0.013% |
| Cc1ccc(-c2c[n+](CC(=O)Nc3ccccc3)c3n2CCC3)cc1 | -0.075% |
| COc1ccc2c(C)cc(SCC(=O)NCC3CCCO3)nc2c1 (stereo not drawn) | 0.011% |
| Cc1cc(C(=O)O)ccc1[N+](=O)[O-] | 0.06% |
| O=C(CCC1CCCCC1)Nc1cc(C(F)(F)F)ccc1N1CCOCC1 | -0.247% |
| COc1ccc2c3c([nH]c2c1)[C@@H](CO)NCC31CN(S(=O)(=O)c2cccs2)C1 | 0.072% |
| O=C(Cc1ccncc1)N[C@H]1CC[C@H](CCn2cc(-c3ccccc3F)nn2)O[C@@H]1CO | 0.035% |
| Cc1ccc(C(=O)NNC(=O)CSc2nnc3ccccn23)cc1 | -0.076% |
| COc1cc(NC(=O)c2ccc3c(c2)OCO3)ccc1NC(=O)c1cccs1 | 1.67% (active) |
| O=C(N[C@H]1CC[C@@H](CCNS(=O)(=O)c2ccccc2)O[C@@H]1CO)c1cnccn1 | -0.268% |
| O=C(C[C@@H]1CC[C@@H]2[C@H](COC[C@H](O)CN2C(=O)C2CC2)O1)NCc1ccncc1 | 0.141% |
| C[C@@H]1CN([C@H](C)CO)S(=O)(=O)c2ccc(C3=CCCC3)cc2O[C@@H]1CN(C)C(=O)C1CCC1 | 0.141% |
| O=C(Nc1ccc(F)cc1)N1C[C@@H]2[C@H](c3ccccc31)[C@H](CO)N2Cc1ccccc1 | -0.206% |
| Cc1noc(C)c1S(=O)(=O)Nc1ccc2c(c1)C(=O)N([C@@H](C)CO)C[C@@H](C)[C@H](CN(C)C(=O)NC(C)C)OCCCC[C@@H](C)O2 | -0.227% |
| C[C@@H]1CN([C@H](C)CO)C(=O)Cc2cc(NC(=O)Cn3cnnn3)ccc2O[C@H]1CN(C)Cc1ccc(C(F)(F)F)cc1 | 1.38% (active) |
| CC1CCN(S(=O)(=O)c2ccc3[nH]c(=O)ccc3c2)CC1 | 43.3% (active) |
| O=C(NCC[C@H]1CC[C@@H](NC(=O)c2cnccn2)[C@H](CO)O1)Nc1ccc(Cl)cc1 | 0.223% |
| CCc1nnc(NS(=O)(=O)c2ccc(NC(=S)NC(=O)c3cccs3)cc2)s1 | 0.364% |
